# Screening results deposited in PubChem by several laboratories.
# This is a sample that favours compounds with a hit; in the whole collection about 4.6% have one here.
# FAS TE block – inhibitors of human fatty acid synthase thioesterase domain | recombinant FAS-TE, OMFH fluorogenic substrate, fluorescence endpoint | inhibition, % at 15 µM | 0.67% of 360,000 active | AID 602261;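 active = compounds whose normalised, plate-corrected inhibition of enzyme fluorescence in the single-dose primary screen is 50% or more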;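 note: 0% = DMSO with enzyme and 100% = substrate without enzyme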
# proKLK7 act – proKLK7 (human) activation, primary screen. P49862. 0.9% of 370,000 active. purified proKLK7, EDANS-DABCYL substrate fluorescence; 100% is mature enzyme control, 0% vehicle. activation, % at 7 µM;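 active = activation above the mean of all tested compounds plus 3 SD, computed per campaign excluding outliers beyond control limits, cut at about 13% in these data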
# GRIN3A LBD mod – modulators (binders) of human NR3A ligand-binding domain; Tm shift relative to glycine control, % at 25 µM; NR3A LBD differential scanning fluorimetry, Tm shift; 0% = protein alone, 100% = glycine-bound protein; 2.5% of 340,000 active;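 active = melting temperature shift of at least 10% of the positive control shift, at one fixed dose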
# ADAM17 inh – inhibitors of human ADAM17 | 0.83% of 370,000 active | recombinant ADAM17, EDANS/DABCYL FRET peptide cleavage | AID 720648 | inhibition, % at 6.95 µM;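 active = inhibition above the mean of compounds lying between control limits plus 3 SD, set per campaign, cut at about 8.5% in these data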;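 note: 0% = DMSO-only wells as the low control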
# Target sequence (P78536 215-824 limits assumed): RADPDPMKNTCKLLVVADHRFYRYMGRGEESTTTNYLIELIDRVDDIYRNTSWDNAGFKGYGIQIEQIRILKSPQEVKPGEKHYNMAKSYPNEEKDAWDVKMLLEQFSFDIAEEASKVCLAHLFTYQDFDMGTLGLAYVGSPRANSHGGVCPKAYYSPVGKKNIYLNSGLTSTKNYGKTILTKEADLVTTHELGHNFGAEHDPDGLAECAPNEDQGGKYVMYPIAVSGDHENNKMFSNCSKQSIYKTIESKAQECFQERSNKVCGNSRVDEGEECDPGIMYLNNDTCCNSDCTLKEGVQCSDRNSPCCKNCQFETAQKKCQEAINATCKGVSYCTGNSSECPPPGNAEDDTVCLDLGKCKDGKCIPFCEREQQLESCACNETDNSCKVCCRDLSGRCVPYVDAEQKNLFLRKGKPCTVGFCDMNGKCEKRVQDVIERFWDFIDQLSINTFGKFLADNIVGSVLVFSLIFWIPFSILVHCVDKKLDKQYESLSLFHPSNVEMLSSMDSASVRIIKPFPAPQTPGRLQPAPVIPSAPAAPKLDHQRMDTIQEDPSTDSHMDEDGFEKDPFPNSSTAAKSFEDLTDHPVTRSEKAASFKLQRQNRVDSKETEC
# ADAM10 inh – ADAM10 inhibition, QFRET primary screen; O14672; recombinant ADAM10, EDANS/DABCYL FRET peptide cleavage, 3 h; inhibition, % at 7 µM; 0.62% of 370,000 active; AID 720582;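 active = inhibition above a per-campaign cutoff equal to the mean of compounds falling between control-based bounds plus 3 SD, cut at about 20% in these data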;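 note: 0% = DMSO wells while the 100% control is not disclosed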
# An asterisk follows results filed as active; i = inactive; x = not tested or not shown.
SMILES,FAS TE block,proKLK7 act,GRIN3A LBD mod,ADAM17 inh,ADAM10 inh
O=[N+]([O-])c1ccccc1N/N=C/c1c[nH]c2ccccc12,31,0,16*,-2,-3
FC(F)(F)c1ccccc1Cn1ccc2ccc(-c3ccc4ccn(Cc5ccccc5C(F)(F)F)c4c3)cc21,x,0,x,0,4
COc1ccc(Nc2nc(-c3cccs3)nc3ccccc23)cc1,37,4,27*,-23,-85
CCCc1nn(C)c(C(=O)Nc2ccc3ccccc3c2)c1Cl,17,0,17*,3,3
CCCCCCn1c(-c2ccco2)nc2oc3cc(OC)ccc3c(=O)c2c1=O,9,-2,33*,-6,-20
CN(Cc1ccccc1)S(=O)(=O)c1cccc(C(=O)OCc2ccc(Oc3ccccc3)cc2)c1,x,0,x,-2,-4
Cc1ccc(C(=O)NC2CCCCN(Cc3cccc(F)c3)C2=O)cc1 (stereo unspecified),x,0,x,1,11
CC(C)C(c1nnnn1Cc1ccc2c(c1)OCO2)N1CCN(c2ccccc2)CC1 (stereo unspecified),18,0,13*,-3,3
CON(C)C(=O)C(C)(C)CC#CCN(CC#Cc1ccccc1)S(=O)(=O)c1ccc(C)cc1,x,1,x,1,3
CCOC(=O)c1cnn(-c2cccc(Cl)c2)c1N,-5,0,2,-1,11
Cc1csc2ncnc(N3CCN(C(=S)Nc4ccc(C(F)(F)F)cc4)CC3)c12,42,-1,15*,0,-1
CC(C)(C)N1C(=O)[C@H]2[C@@H](c3ccc(Br)cc3)N3C(=O)N(c4cccc(Br)c4)C(=O)[C@@]3(Cc3ccccc3)[C@H]2C1=O,86*,x,10*,x,x
COCCN(Cc1nc2ccccc2c(=O)[nH]1)C(=O)COc1ccccc1-c1ccccc1,7,0,13*,0,9
Cc1ncc(CO)c(/C=N/Nc2cccc(Cl)n2)c1O,-2,-99,15*,-150,-338
Cc1cccc(C(=O)OCC(=O)c2c(C)[nH]c3ccccc23)c1O,33,0,29*,-5,-12
COc1cc(NC(=O)c2ccc([N+](=O)[O-])o2)ccc1NC(=O)c1cccs1,2,0,24*,3,10
CN(C)S(=O)(=O)c1ccc(NC(=O)/C=C/c2ccccc2Cl)cc1,21,0,27*,7,13
COC(=O)C(C(=O)N1CCN(C)CC1)C1CCCCCC1 (stereo unspecified),-4,0,13*,-1,4
O=C(OCn1nnc2ccccc2c1=O)c1ccc(S(=O)(=O)N2CCOCC2)cc1,14,x,1,x,x
O=C(Nc1ccc(N2CCOCC2)c(S(=O)(=O)Nc2ccccc2Cl)c1)c1ccc(F)cc1,27,0,4,1,-2
O=C(Nc1ccc(F)cc1)OCCN1C(=O)CCC12CCC(c1ccccc1)CC2 (stereo unspecified),x,-1,x,-4,-4
CN(CC(=O)Nc1ccc(Cl)cc1)c1ccc(S(=O)(=O)N2CCCCC2)cc1[N+](=O)[O-],38,0,11*,-4,5
CC(=O)c1ccc(S(=O)(=O)NCC2CCN(C(=O)C(=O)c3cc4ccccc4o3)CC2)cc1,x,1,x,2,3
N#C/C(=C/c1ccc(O)c(O)c1)c1nc2ccccc2[nH]1,-5,3,19*,-18,-17
C=CCc1cccc(/C=N/NC(=O)CCC(=O)Nc2ccc(C)cc2)c1O,-10,-1,14*,-3,-5
SMILES,FAS TE block,proKLK7 act,GRIN3A LBD mod,ADAM17 inh,ADAM10 inh
CCOC(=O)[C@]12CCCC=C1N(CCCOC)C(=O)[C@@H]2CC(=O)NCCCCc1ccccc1,x,1,x,-1,-4
O=C(Nc1nc2ncccn2c1-c1ccc(C(F)(F)F)cc1)C1CC1,x,12,x,-243,i
O=C(c1ccco1)N1CCN(Cc2nnc(-c3ccccc3)o2)CC1,-8,0,12*,0,-10
CCOC(=O)c1ccc(NC(=O)Cn2c(C)nc3c(sc(=S)n3CC)c2=O)cc1,23,0,-1,0,11
O=C(Nc1nnc(-c2ccncc2)s1)Nc1ccccc1F,2,0,-1,-3,-6
Cc1nnc(N/N=C/c2cc(C)n(-c3ccc(F)cc3)c2C)n1N,-9,1,12*,-4,-11
Cc1ccc2[nH]c(=O)c(NC(N)=S)nc2c1,-7,1,11*,2,9
CC1CCCN(c2cccc3c2S(=O)(=O)N(Cc2cccc(Cl)c2)[C@@H](C)[C@H](c2ccccc2)O3)C1 (stereo partly specified),x,0,x,-4,-7
COc1ccc2c(c1)[C@H]1[C@H](CO2)[C@H](c2ccccc2)[C@]2(C)C(=O)Nc3ccc(Br)cc3C(=O)N12,33,-1,-7,5,7
O=C(O)c1ccccc1NS(=O)(=O)c1ccc(NN=Cc2cccc(Cl)c2)c([N+](=O)[O-])c1,6,-1,32*,2,-1
Cc1cccc(Cl)c1NC(=O)N(C)c1ccccc1,x,0,x,-4,-17
COC(=O)[C@]12C[C@H](CC(=O)NCC34CC5CC(CC(C5)C3)C4)C(=O)N(Cc3cccc4ccccc34)C1=C[C@H](COCc1ccccc1)O[C@@H]2C,x,0,x,0,-1
CCc1ccc(-c2cc(C(=O)NN3CCOCC3)c3ccccc3n2)cc1,-8,1,11*,-15,-34
CCC(=O)Nc1cccc(C(=O)/C=C/c2cc(Br)ccc2OC)c1,8,-3,-6,2,4
COC(=O)[C@H]1C[C@@]2(n3ccc4ccccc43)c3ccccc3N(S(=O)(=O)c3ccccc3)[C@H]2N1C(=O)CNC1CCCCC1,x,0,x,-1,-1
CN(C)C=Nc1ccc(Cl)c(Cl)c1,-3,0,1,-3,2
CCCCCC(=O)N1C[C@H](O)[C@@H](n2cc(-c3ccc(F)cc3)nn2)C[C@@H]1c1ccc(Cl)cc1,16,0,x,2,6
COC(=O)[C@H](C(C)C)N(CCc1cn(CC2CCCCC2)nn1)S(=O)(=O)c1ccc(F)cc1Br,x,0,x,7,15
O=[N+]([O-])c1ccc(N/N=C/c2cccc(O)c2O)cc1,32,0,35*,0,4
Cc1cccc([C@@H]2[C@@H]3C(=O)N(Cc4ccccc4)C(=O)[C@@H]3[C@]3(C)C(=O)N(c4ccc(C(F)(F)F)cc4)C(=O)N23)c1,81*,x,13*,x,x
C=CCNC(=O)N1CCC(c2nc3ccc(Cl)cc3[nH]2)CC1,x,0,x,3,4
COc1ccccc1C(=O)N1CCN(C(=O)[C@@H](Cc2ccccc2)NC(=O)[C@H]2O[C@@H](n3ccc(N)nc3=O)[C@H](O)[C@@H]2O)CC1,x,0,x,-3,-8
O=C1CC(N(CCc2ccccc2)C(=S)Nc2ccccc2)C(=O)N1c1ccc(F)cc1 (stereo unspecified),12,1,27*,-2,2
CCOC(=O)[C@H]1[C@H]2COc3ccc(Cl)cc3[C@@H]2N2C(=O)c3cc(Cl)ccc3NC(=O)[C@@]12C,32,0,-14,8,16
CCOCCn1ccc2c(OCC(=O)Nc3cc(OC)ccc3OC)cccc2c1=O,4,0,11*,-1,-7
C=CCN1C(=O)[C@@H](CC(=O)N2CCCCC2)[C@]2(C(=O)OCC)CCCCC/C=C/12,x,0,x,-1,2
